What is called AC50 is the concentration giving half of the maximal activity seen.

The source made the active and inactive calls. How the source made its calls: active means hit-call score of the fitted dose curve at least 0.9, where 1 is the maximum; inactive means score below 0.9.

Read-out in assay [1]: Human Leukocyte Antigen - DR isotype (HLADR), HLA-DRA (gene 3122)
The experiment in a line: BSK_BE3C_HLADR: BioMAP Diversity Plus: BE3C Assay for Human Leukocyte Antigen - DR isotype (HLADR) Biomarker Activity (AID 2283032). Particulars: primary human bronchial epithelial cells; actives raise or lower the signal. The method, boiled down:
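Cell-surface HLA-DR ELISA readout at 24 h after dosing in the BE3C primary human lung bronchial epithelial system; gain or loss of signal against DMSO, with parallel sulforhodamine B staining of total protein for overt cytotoxicity.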

Read-out in assay [2]: Vascular cell adhesion molecule 1 (VCAM1), VCAM1 (gene 7412)
The experiment in a line: BSK_4H_VCAM1: BioMAP Diversity Plus: 4H Assay for Vascular cell adhesion molecule 1 (VCAM1) Biomarker Activity (AID 2283033).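 On outcome: cell-surface VCAM-1 protein measured by ELISA.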 Particulars: primary human endothelial cells (HUVEC); actives raise or lower the signal. In outline:
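VCAM-1 ELISA read 24 h after chemical dosing of HUVEC in the BioMAP 4H system, with gain or loss of signal fitted relative to DMSO. Parallel SRB staining (560 nm) checked overt cytotoxicity.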

Read-out in assay [3]: Interferon-gamma inducible Protein 10 (IP10), CXCL10 (gene 3627)
The experiment in a line: BSK_BE3C_IP10: BioMAP Diversity Plus: BE3C Assay for Interferon-gamma inducible Protein 10 (IP10) Biomarker Activity (AID 2283034). Particulars: primary human bronchial epithelial cells; actives raise or lower the signal. The method, boiled down: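 IP-10 quantified by ELISA in human primary bronchial epithelial cell cultures at 24 hours post-dosing. Gain or loss of signal fitted relative to DMSO; parallel SRB staining assessed overt cytotoxicity.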

Read-out in assay [4]: Monokine induced gamma interferon (MIG), CXCL9 (gene 4283)
The experiment in a line: BSK_BE3C_MIG: BioMAP Diversity Plus: BE3C Assay for Monokine induced gamma interferon (MIG) Biomarker Activity (AID 2283035). The note with it: primary human bronchial epithelial cells; actives raise or lower the signal. In outline:
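Dose cells (human primary bronchial epithelial), incubate 24 h, quantify MIG by ELISA, then fit concentration–response in both directions relative to DMSO control.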

Read-out in assay [5]: Transforming growth factor beta 1 (TGFb1), TGFB1 (gene 7040)
The experiment in a line: BSK_BE3C_TGFb1: BioMAP Diversity Plus: BE3C Assay for Transforming growth factor beta 1 (TGFb1) Biomarker Activity (AID 2283036;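 on outcome: TGF-b1 protein level measured by ELISA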). The note with it: primary human bronchial epithelial cells; actives raise or lower the signal. In outline:
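ELISA readout of TGF-b1 from human lung bronchial epithelial primary cells, taken 24 h post-treatment. Gain or loss of signal fitted relative to DMSO baseline, with parallel SRB staining for overt cytotoxicity.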

Read-out in assay [6]: Plasminogen activator inhibitor-1 (PAI1), SERPINE1 (gene 5054)
The experiment in a line: BSK_BE3C_PAI1: BioMAP Diversity Plus: BE3C Assay for Plasminogen activator inhibitor-1 (PAI1) Biomarker Activity (AID 2283037). Particulars: primary human bronchial epithelial cells; actives raise or lower the signal. In outline:
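PAI-1 was measured by ELISA in human primary bronchial epithelial cultures 24 h after chemical dosing, with cytotoxicity checked by SRB total-protein staining in parallel cultures. Activity was fitted in both directions relative to DMSO.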

Read-out in assay [7]: urokinase plasminogen activator (uPA), PLAU (gene 5328)
The experiment in a line: BSK_BE3C_uPA: BioMAP Diversity Plus: BE3C Assay for urokinase plasminogen activator (uPA) Biomarker Activity (AID 2283038).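 On outcome: uPA protein level quantified by ELISA in cell cultures; uPA read one day after compound addition.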 Particulars: primary human bronchial epithelial cells; actives raise or lower the signal. In outline:
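ELISA read-out of uPA in human lung primary bronchial epithelial cultures, 24 h post-dosing. Gain or loss of signal fitted bidirectionally relative to DMSO baseline; cytotoxicity checked in parallel cultures via SRB total protein stain.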

Read-out in assay [8]: Interleukin-6 (IL6), IL6 (gene 3569)
The experiment in a line: BSK_CASM3C_IL6: BioMAP Diversity Plus: CASM3C Assay for Interleukin-6 (IL6) Biomarker Activity for (AID 2283040). The note with it: primary human coronary artery smooth muscle cells; actives raise or lower the signal.

Read-out in assay [9]: Tissue plasminogen activator (tPA), PLAT (gene 5327)
The experiment in a line: BSK_BE3C_tPA: BioMAP Diversity Plus: BE3C Assay for Tissue plasminogen activator (tPA) Biomarker Activity (AID 2283041).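 On outcome: tPA level quantified by ELISA one day after compound addition.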 The note with it: primary human bronchial epithelial cells; actives raise or lower the signal. In outline:
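tPA measured by ELISA 24 h after dosing human primary bronchial epithelial cells (BE3C system). Changes in either direction were fitted against DMSO. Parallel cultures were stained with SRB to flag overt cytotoxicity.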

Read-out in assay [10]: Interleukin-8 (IL8), CXCL8 (gene 3576)
The experiment in a line: BSK_CASM3C_IL8: BioMAP Diversity Plus: CASM3C Assay for Interleukin-8 (IL8) Biomarker Activity (AID 2283042).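 Further: IL-8 protein level quantified by ELISA.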 Particulars: primary human coronary artery smooth muscle cells; actives raise or lower the signal.

Read-out in assay [11]: Human Leukocyte Antigen - DR isotype (HLADR), HLA-DRA (gene 3122)
The experiment in a line: BSK_CASM3C_HLADR: BioMAP Diversity Plus: CASM3C Assay for Human Leukocyte Antigen - DR isotype (HLADR) Biomarker Activity (AID 2283043).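 Further: cell-surface HLA-DR protein level quantified by ELISA.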 The note with it: primary human coronary artery smooth muscle cells; actives raise or lower the signal.

Read-out in assay [12]: Macrophage colony-stimulating factor (MCSF), CSF1 (gene 1435)
The experiment in a line: BSK_CASM3C_MCSF: BioMAP Diversity Plus: CASM3C Assay for Macrophage colony-stimulating factor (MCSF) Biomarker Activity (AID 2283044).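 Further: M-CSF protein amount quantified by ELISA after 24 h exposure.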 The note with it: primary human coronary artery smooth muscle cells; actives raise or lower the signal.

Read-out in assay [13]: Low-density lipoprotein receptor (LDLR), LDLR (gene 3949)
The experiment in a line: BSK_CASM3C_LDLR: BioMAP Diversity Plus: CASM3C Assay for Low-density lipoprotein receptor (LDLR) Biomarker Activity (AID 2283045).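 Further: LDLR protein level on the cell surface quantified by ELISA.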 The note with it: primary human coronary artery smooth muscle cells; actives raise or lower the signal.

Read-out in assay [14]: Monocyte Chemoattractant Protein-1 (MCP1), CCL2 (gene 6347)
The experiment in a line: BSK_CASM3C_MCP1: BioMAP Diversity Plus: CASM3C Assay for Monocyte Chemoattractant Protein-1 (MCP1) Biomarker Activity (AID 2283046).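 Further: MCP-1 level quantified by ELISA 24 h after dosing.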 The note with it: primary human coronary artery smooth muscle cells; actives raise or lower the signal.

Assay [15] in a line: BSK_CASM3C_Proliferation: Cell Proliferation Assessment in the BioMAP Diversity Plus: CASM3C Assay (AID 2283047).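 Further: sulforhodamine B total protein stain as relative cell number at 560 nm; sub-confluent cells exposed 48 h before staining; fitted both ways against DMSO so gain or loss of cell number.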 Particulars: primary human coronary artery smooth muscle cells.
Read-out in assay [16]: Monokine induced gamma interferon (MIG), CXCL9 (gene 4283)
The experiment in a line: BSK_CASM3C_MIG: BioMAP Diversity Plus: CASM3C Assay for Monokine induced gamma interferon (MIG) Biomarker Activity (AID 2283048).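 Further: MIG protein level measured by ELISA.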 Particulars: primary human coronary artery smooth muscle cells; actives raise or lower the signal.

Read-out in assay [17]: serum amyloid A (SAA), SAA1 (gene 6288)
The experiment in a line: BSK_CASM3C_SAA: BioMAP Diversity Plus: CASM3C Assay for serum amyloid A (SAA) Biomarker Activity (AID 2283049).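 Further: SAA protein level quantified by ELISA.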 Particulars: primary human coronary artery smooth muscle cells; actives raise or lower the signal.

Assay [18] can be described thus: BSK_CASM3C_SRB: Viability Assessment in the BioMAP Diversity Plus: CASM3C Assay (AID 2283050). Particulars: primary human coronary artery smooth muscle cells.
Read-out in assay [19]: Thrombomodulin, THBD (gene 7056)
The experiment in a line: BSK_CASM3C_Thrombomodulin: BioMAP Diversity Plus: CASM3C Assay for Thrombomodulin Biomarker Activity (AID 2283051).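 Further: thrombomodulin protein level measured by ELISA 24 h after dosing.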 Particulars: primary human coronary artery smooth muscle cells; actives raise or lower the signal.

Read-out in assay [20]: Urokinase-type plasminogen activator receptor (uPAR), PLAUR (gene 5329)
The experiment in a line: BSK_BE3C_uPAR: BioMAP Diversity Plus: BE3C Assay for Urokinase-type plasminogen activator receptor (uPAR) Biomarker Activity (AID 2283039).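 On outcome: cells exposed to compound for one day before measurement.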 Particulars: primary human bronchial epithelial cells; actives raise or lower the signal. The method, boiled down:
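uPAR levels were measured by ELISA after 24 h compound treatment of primary human bronchial epithelial cells, fitted in both directions relative to DMSO. Parallel SRB staining served as the cytotoxicity read-out.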

Consider `CCCCC(CC)COC(=O)c1ccc(C(=O)OCC(CC)CCCC)cc1` (stereo not drawn), for which the result in [1], in [2], in [3], in [4], in [5] and in assay [6] was inactive. In addition, the result in assay [7], in assay [8], in [9], in assay [10], in [11] and in assay [12] was inactive. In addition, the result in assay [13], in assay [14], in assay [15], in assay [16], in assay [17] and in assay [18] was inactive. Moreover, the result in assay [19] was inactive.

For `Cn1c(=O)c2c(ncn2C)n(C)c1=O`, the result in [1], in assay [2], in [3], in assay [4], in [5] and in assay [6] was inactive. The result in assay [7], in assay [8], in [9], in assay [10], in [11] and in [12] was inactive. Moreover, the outcome in assay [13], in [14], in assay [15], in [16], in assay [17] and in [18] was inactive. The outcome in [19] was inactive.

On to `CC(C)CCO`, for which the outcome in assay [1], in [2], in assay [3], in [4], in assay [5] and in assay [6] was inactive. In addition, the result in assay [7], in assay [8], in assay [9], in [10], in assay [11] and in assay [12] was inactive. In addition, the result in [13], in assay [14], in [15], in assay [16], in [17] and in [18] was inactive. Moreover, the result in assay [19] was inactive.

For the compound `CCc1cc(SCc2sc(-c3ccc(C(F)(F)F)cc3)nc2CN2CCN(c3ccc(OC)cc3)CC2)ccc1OCC(=O)O`, the AC50 in [1] was 5.41 µM (active); in assay [2], 10 µM (active); in assay [3] it was 3.2 µM (active); in [4], 5.52 µM (active); in assay [5] it was 5.17 µM (active); in assay [7], 5.31 µM (active). In addition, the half-maximal activity concentration (AC50) in assay [20] is 5.38 µM (active); in [8], 20 µM (active); in assay [9] it was 5.23 µM (active); in assay [10], 34.1 µM (active); in assay [11] it was 18.7 µM (active); in assay [12] it was 36.1 µM (active). For the same compound, the concentration at half-maximal activity (AC50) in [13] is 31.7 µM (active); in assay [14], 37.4 µM (active); in [15], 15.8 µM (active); in assay [16], 39.1 µM (active); in [17], 31.9 µM (active); in [18] it was 30.1 µM (active). For the same compound, the AC50 in assay [19] is 35.1 µM (active).

On to `NC(=O)NO`, for which the result in assay [1], in [2], in assay [3], in assay [4], in [5] and in [7] was inactive. Further, the result in assay [20], in [8], in assay [9], in assay [10], in assay [11] and in assay [12] was inactive. Further, the result in [13], in assay [14], in assay [15], in assay [16], in [17] and in [18] was inactive. For the same compound, the outcome in assay [19] was inactive.

Take `CN(C)c1ccc(N=NS(=O)(=O)O)cc1`: the outcome in [1], in assay [3], in [4], in [5], in assay [7] and in assay [8] was inactive. Further, the outcome in assay [9], in [10], in [11], in assay [12], in [13] and in assay [14] was inactive. Further, the result in assay [15], in [16], in [17], in assay [18] and in assay [19] was inactive. In addition, in assay [2], the concentration at half-maximal activity (AC50) was 8.31 µM (active).

(Values after PubChem BioAssay (EPA / NIEHS).)
